VDR inhibitor = Inhibitors of the vitamin D receptor (VDR): qHTS. Vitamin D3 receptor (Homo sapiens), P11473. 0.93% of 400,000 active. AID 504847, 2011. VDR-SRC2-3 peptide fluorescence polarization, 2 h. Potency, µM, without a hit: max response, negative = inhibition, most hits filed as inhibitors
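Fluorescence polarization assay of small-molecule disruption of VDR binding to coregulator peptide SRC2-3. Compounds and controls pin-transferred, then read after 2 h incubation at ambient room temperature.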
TDP1 cell CPT = qHTS for Inhibitors of human tyrosyl-DNA phosphodiesterase 1 (TDP1): qHTS in cells in presence of CPT; 12% of 420,000 active; Potency, µM (highest dose often 46.2 µM), for the others: top-dose activity change, negative = growth inhibition, hits mostly inhibitors; chicken DT40 Tdp1-/-;hTDP1 cells + 20 nM CPT, ATP luminescence, 48 h; note: nearly all actives have a fitted effect of over 55% in size
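Cell growth measured by CellTiter-Glo luminescence after a minimum 48 h, 37 C compound exposure with 20 nM CPT in Tdp1-knockout DT40 cells stably expressing hTDP1, seeded 400/well; qHTS titration format.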
DT40 TDP1 no CPT = qHTS for Inhibitors of human tyrosyl-DNA phosphodiesterase 1 (TDP1): qHTS in cells in absence of CPT. 15% of 420,000 active. AID 686978, 2013. DT40 Tdp1-/- hTDP1 cells, no CPT, ATP luminescence, 48 h. Potency, µM (titrated, usually from 46.2 µM), inactives show at the highest dose activity change, negative = growth inhibition, most hits filed as inhibitors; note: nearly all actives have a fitted effect of over 55% in size
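Compound effects on proliferation are scored in DT40 Tdp1-/-;hTDP1 cells in the absence of CPT. ATP levels (CellTiter-Glo luminescence) are recorded after a ≥48 hr, 37 °C incubation.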
PLK1 PBD block = qHTS for Inhibitors of PLK1-PDB (polo-like kinase 1 - polo-box domain): Primary Screen | Serine/threonine-protein kinase PLK1 (Homo sapiens), P53350 | Plk1 PBD binding of FITC phosphopeptide, fluorescence polarization | Potency, µM, for the others: max response, negative = inhibition, actives largely listed as inhibitors | 2.8% of 360,000 active | AID 720504, 2013; note: series mostly up to about 57 µM; nearly all actives have a fitted effect of over 65% in size
TDP1 block = qHTS Assay for Inhibitors of Tyrosyl-DNA Phosphodiesterase (TDP1); recombinant TDP1, AlphaScreen DNA substrate cleavage; 0.28% of 350,000 active; Tyrosyl-DNA phosphodiesterase 1 (Homo sapiens), Q9NUW8; Potency, µM (series often up to 130 µM), inactives show at the top dose activity change, negative = inhibition, actives largely listed as inhibitors; note: nearly all actives have a fitted effect of over 40% in size
Target sequence (Q9NUW8 whole entry, looked up): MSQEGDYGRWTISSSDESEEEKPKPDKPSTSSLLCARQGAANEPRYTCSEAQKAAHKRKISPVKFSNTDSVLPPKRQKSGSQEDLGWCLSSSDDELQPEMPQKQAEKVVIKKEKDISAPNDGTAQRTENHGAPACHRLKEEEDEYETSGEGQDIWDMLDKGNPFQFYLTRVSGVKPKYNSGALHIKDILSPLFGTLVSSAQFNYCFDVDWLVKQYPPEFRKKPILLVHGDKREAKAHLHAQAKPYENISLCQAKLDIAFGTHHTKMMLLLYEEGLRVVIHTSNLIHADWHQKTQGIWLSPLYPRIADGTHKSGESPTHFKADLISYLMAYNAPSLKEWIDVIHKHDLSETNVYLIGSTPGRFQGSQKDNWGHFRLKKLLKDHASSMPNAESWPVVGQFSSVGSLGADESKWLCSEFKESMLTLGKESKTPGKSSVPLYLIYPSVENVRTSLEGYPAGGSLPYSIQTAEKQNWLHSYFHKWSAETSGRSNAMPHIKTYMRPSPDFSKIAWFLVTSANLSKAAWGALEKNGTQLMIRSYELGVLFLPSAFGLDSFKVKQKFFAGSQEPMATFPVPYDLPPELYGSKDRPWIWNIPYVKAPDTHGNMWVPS
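Compounds were preincubated with Tdp1 (1 nM final) for 15 min at room temperature before substrate (15 nM final) started a 5 min reaction; beads (10 ug/ml final) were then added for 10 min before AlphaScreen detection.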
KAT2A inh = qHTS Assay for Inhibitors of GCN5L2; Histone acetyltransferase KAT2A (Homo sapiens), Q92830; GCN5L2 HAT assay, ThioGlo1 CoA-SH fluorescence; Potency, µM (doses to about 58.9 µM), for the others: top-dose activity change, negative = inhibition, hits mostly inhibitors; 0.21% of 390,000 active
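Preincubate 20nM GCN5L2 with compound 15 min, RT → add 50uM ThioGlo1 + 75uM H3(1-25) + 70uM acetyl-CoA → read fluorescence 0 and 20 min. Primary qHTS; fluorescent artifacts likely.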
Active calls of the source: *; ? = inconclusive; . = not tested or not shown; [ ] = dose if it differs, or a comment. A selection: hits, their analogues and other compounds. The true share with any hit is near 18%. Calls come from the whole dose curve; as a rule, active = well fitted curve in the direction sought with a large enough effect; inconclusive = small, poorly fitted or top-dose-only effect, or another doubt; inactive = no such curve, though single readings can be large; an effect the other way counts as inactive or inconclusive. % is set by controls: 0 for no effect and ±100 for the full control effect; potency is the fitted concentration of half-maximal effect.

SMILES	VDR inhibitor	TDP1 cell CPT	DT40 TDP1 no CPT	PLK1 PBD block	TDP1 block	KAT2A inh
CNCCCC1c2ccccc2C=Cc2ccccc21	0%	?	23µM*	-11%	3%	-6%
COc1ccc(CNC(=O)CCS(=O)(=O)c2cc(Br)cc3c2N(C(=O)C2CC2)CC3)cc1	-13%	?	?	.	0%[12.3 µM]	0%
CCOc1ccc(S(=O)(=O)N(CC(=O)NCc2cccnc2)c2ccc(C)cc2)cc1	-7%	?	?	-16%	-3%	0%
c1cc2c3c(cccc3c1)NC1(CCCCC1)N2	-1%	18µM*	18µM*	-21%	4%	0%
COC(=O)c1cc(OC)c(OC)cc1NC(=O)c1ccc(C)o1	5%	15µM*	18µM*	0%	8%	-12%
CC1CCN(c2ccccc2NC(=S)NC(=O)c2cccs2)CC1	-1%	?	?	-3%	9%	0%
CN(Cc1ccco1)c1ncncc1-c1ccc2c(c1)OCO2	?	?	-21%	.	.	-14%
CC1CCN(c2oc(-c3ccc(COc4ccccc4)o3)nc2C#N)CC1	13%	21µM*	10µM*	.	8%	-4%
CC1(C(=O)NCc2ccccc2)CN(S(C)(=O)=O)CC(=O)N1CCc1c[nH]c2ccccc12 (configuration not stated)	.	13µM*	7%	2%	.	.
C/C(=N/NC(=O)c1cccs1)c1ccc(NC(=O)COc2ccc(Cl)cc2Cl)cc1	-6%	15µM*	?	-5%	2%	-13%
CC1CCN(c2nc3ccccc3nc2SCC(=O)Nc2ccccc2C(C)C)CC1	-2%	18µM*	?	.	-6%	-9%
O=C(Nc1ccc(Cl)cc1)N1CCC(c2nc(-c3ccccc3Cl)no2)CC1	-4%	23µM*	18µM*	1%	-2%	-11%
CCCN1C(=O)c2ccccc2NC1c1ccc(OC)c(COc2ccc([N+](=O)[O-])cc2)c1 (configuration not stated)	-23%	10µM*	10µM*	.	3%	.
CCCOc1ccc(-c2nn(-c3ccccc3)cc2/C=C2\SC(N)=NC2=O)cc1C	-3%	16µM*	?	6%	-3%	?
CCCCOc1ccc(C2=NC(c3ccncc3)=Nc3ccc(Br)cc3N2)cc1	-10%	?	?	.	2%	-14%
Cc1cccc(NC(=O)CSc2nc(=O)n(CCCN3CCOCC3)c3c2CCCC3)c1	6%	0%	-2%	-2%	.	-1%
CCn1c2ccccc2c2cc(NC(=O)C(C)C)ccc21	-9%	?	26µM*	-1%	2%	?
CC1CCC(NC(=O)c2cc3ccccc3cc2O)CC1 (configuration not stated)	-7%	?	?	-4%	-3%	3%
CCc1cccc(NC(=O)CCc2c(C)nn(-c3ccc(N4CCCCC4)nn3)c2C)c1	-7%	-25%	?	-12%	8%	-10%
N#Cc1cc2cc3c(cc2nc1N1CCCCC1)OCCO3	-4%	?	?	-16%	4%	-7%
CCN(CC(=O)NCc1ccc(F)cc1)C(=O)/C=C/c1ccc(S(=O)(=O)N(CC)CC)cc1	-13%	23µM*	21µM*	-8%	9%	-7%
Cc1ccccc1-c1nc(CN2CCC(C(=O)NCc3ccccc3Cl)CC2)c(C)o1	-4%	?	?	.	-1%	-5%
Cc1ccc(S(=O)(=O)N(C)S(=O)(=O)c2ccc(C)cc2)cc1	-12%	-22%	-32%	-16%	-11%	-9%
OCC1(Cc2ccccc2)CCN(Cc2ccc(C(F)(F)F)cc2)CC1	2%	23µM*	18µM*	8%	0%	0%
CC1=C(C(=O)Nc2ccccc2)C(c2ccc(F)cc2)n2nc(SCc3cc(C)ccc3C)nc2N1 (configuration not stated)	-4%	-17%	-17%	.	9%	-4%
SMILES	VDR inhibitor	TDP1 cell CPT	DT40 TDP1 no CPT	PLK1 PBD block	TDP1 block	KAT2A inh
CC(C)C(=O)NC(C)C(c1cccs1)N1CCN(c2ccccc2)CC1 (configuration not stated)	-14%	?	21µM*	-4%	.	0%
CCCN(CCC)CCCNC(=O)c1cc2c(=O)n(CC)c3ccccc3c2s1	-7%	?	?	-2%	.	-8%
Cn1c(C(=O)N2CCN(c3ccc([N+](=O)[O-])cc3)CC2)cc2c(=O)[nH]c3ccccc3c21	3%	?	12µM*	-14%	5%	-7%
CCOC(=O)c1c(NC(=O)COc2cccc(C)c2C)sc2c1CCC(CC)C2 (configuration not stated)	-6%	8%	-15%	.	5%[12.3 µM]	1%
CSC[C@H]1CN(c2ccc(Br)cc2)C(=O)[C@@H]1CC(=O)Nc1ccccc1	.	-16%	?	0%	.	.
CCOc1ccc(NS(=O)(=O)c2cc(C(=O)N(CC)CC(=O)NCc3cccs3)ccc2C)cc1	?	?	?	-9%	2%[0.505 µM]	-11%
CC(=O)N[C@H](CC(C)C)C(=O)O	-9%	.	.	.	10%[56.1 µM]	2%
COCC(=O)Nc1ccc(C(=O)Nc2ccccc2Cl)cc1	.	.	.	.	3%	9%
Cc1ccc(C(=O)COC(=O)CCC(=O)Nc2ccc(Oc3ccccc3)cc2)cc1	-1%	?	?	.	.	-3%
CCOc1ccc(S(=O)(=O)N(CC(=O)NCc2cccnc2)c2ccc(F)cc2)cc1	-15%	?	18µM*	-7%	7%	3%
COc1ccc(Cc2n[nH]c(=S)o2)cc1	-6%	5%	1%	-21%	-6%	-3%
O=C(NCc1ccccc1C(F)(F)F)C1CCC(=O)N(CCCc2ccccc2)C1 (configuration not stated)	4%	?	29µM*	-2%	1%	-12%
O=C(C[n+]1ccccc1Cl)c1ccc(I)cc1	.	-11%	?	.	.	.
COc1ccc(Cc2c(Cl)ncnc2Cl)cc1	0%	-15%	?	-1%	-8%	-6%
COc1c(Cl)cc(Cl)cc1C(=O)Nc1ccc(NC(=O)c2cccs2)cc1	-5%	?	16µM*	-6%	6%	-4%
CC1=C(C(N)=O)N2C(=O)[C@@H](NC(=O)Cc3ccccc3)C2SC1 (some centres not stated)	-14%	14%[9.04 µM]	7%[9.04 µM]	.	9%	.
COC(=O)c1ccccc1NC(=O)c1cccc(NC(=O)c2ccc(Br)o2)c1C	27%	2.9µM*	1.8µM*	-7%	2%	-9%

Compound activity (PubChem BioAssay)
